Reference: paper PMC5700166
Numbering of substitutions follows the chain as printed.

What was measured:
Test in all cases: protein-binding microarray (PBM); PBM: ~300 nM protein, 6 mM HEPES pH 7.8, 80 mM KCl, 0.5 mM EDTA, 0.5 mM EGTA, 6% glycerol, 35 ng/ul poly-dIdC, 1% milk, 1 h, room temperature; Ap Aiptasia and Nv Nematostella (sea anemones) / Co Capsaspora / Aq Amphimedon (sponge) / Dm Drosophila / Hu human; RHD is the Rel homology domain; high values mean tight binding
Details in all cases: dsDNA, one strand shown
[1] = biological target: T1, GST-Ap-NF-kB RHD (Exaiptasia pallida (Aiptasia), UniProt A0A913YAJ5 2-422)
T1 sequence: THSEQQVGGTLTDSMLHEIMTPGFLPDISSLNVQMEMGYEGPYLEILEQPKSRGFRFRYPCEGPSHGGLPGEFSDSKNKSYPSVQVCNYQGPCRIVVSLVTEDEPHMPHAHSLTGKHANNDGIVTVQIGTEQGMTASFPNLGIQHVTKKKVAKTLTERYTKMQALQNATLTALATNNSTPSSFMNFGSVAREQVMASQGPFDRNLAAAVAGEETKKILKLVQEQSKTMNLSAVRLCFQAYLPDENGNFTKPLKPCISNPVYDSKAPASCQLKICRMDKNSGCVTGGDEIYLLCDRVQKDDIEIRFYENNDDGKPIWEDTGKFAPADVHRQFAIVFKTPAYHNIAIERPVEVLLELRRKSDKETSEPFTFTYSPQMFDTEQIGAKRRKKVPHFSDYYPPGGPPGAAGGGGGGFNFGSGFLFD

[2] = biological target: T2, GST-Nv-NF-kB (Cys allele) (Nematostella vectensis, UniProt E5G601 2-411)
T2 sequence: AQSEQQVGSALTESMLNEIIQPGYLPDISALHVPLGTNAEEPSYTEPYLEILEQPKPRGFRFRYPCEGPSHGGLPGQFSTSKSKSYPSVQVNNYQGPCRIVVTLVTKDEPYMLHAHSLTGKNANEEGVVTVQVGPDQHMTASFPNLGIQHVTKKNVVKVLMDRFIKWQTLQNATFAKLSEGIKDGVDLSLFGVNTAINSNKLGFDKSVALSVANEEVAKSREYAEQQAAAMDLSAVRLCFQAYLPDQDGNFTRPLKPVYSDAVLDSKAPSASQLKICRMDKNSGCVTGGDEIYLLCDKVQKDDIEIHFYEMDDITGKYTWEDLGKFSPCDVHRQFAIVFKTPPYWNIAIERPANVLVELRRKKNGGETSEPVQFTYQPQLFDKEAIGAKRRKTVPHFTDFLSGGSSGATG

[3] = biological target: T3, GST-Nv-NF-kB (Ser allele) (Nematostella vectensis, UniProt A7UNT2 2-411)
T3 sequence: T2 sequence with Q21R, C66S, S207N, E215Q, V217A, E225K, A268E, D399E

[4] = biological target: T4, GST-Co-NF-kB (Capsaspora owczarzaki, UniProt F1ARL5 200-546)
T4 sequence: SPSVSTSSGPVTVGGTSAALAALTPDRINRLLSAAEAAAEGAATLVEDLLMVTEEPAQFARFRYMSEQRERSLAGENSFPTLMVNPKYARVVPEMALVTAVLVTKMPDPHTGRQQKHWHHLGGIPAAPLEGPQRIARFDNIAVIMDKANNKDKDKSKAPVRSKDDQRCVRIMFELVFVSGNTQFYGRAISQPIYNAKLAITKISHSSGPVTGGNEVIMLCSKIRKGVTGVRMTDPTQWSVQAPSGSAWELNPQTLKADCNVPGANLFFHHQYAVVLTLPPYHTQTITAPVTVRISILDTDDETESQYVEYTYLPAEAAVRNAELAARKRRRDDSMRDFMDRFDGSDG

[5] = biological target: T5, GST-Dm-Relish (Drosophila melanogaster, UniProt Q94527 99-473)
T5 sequence: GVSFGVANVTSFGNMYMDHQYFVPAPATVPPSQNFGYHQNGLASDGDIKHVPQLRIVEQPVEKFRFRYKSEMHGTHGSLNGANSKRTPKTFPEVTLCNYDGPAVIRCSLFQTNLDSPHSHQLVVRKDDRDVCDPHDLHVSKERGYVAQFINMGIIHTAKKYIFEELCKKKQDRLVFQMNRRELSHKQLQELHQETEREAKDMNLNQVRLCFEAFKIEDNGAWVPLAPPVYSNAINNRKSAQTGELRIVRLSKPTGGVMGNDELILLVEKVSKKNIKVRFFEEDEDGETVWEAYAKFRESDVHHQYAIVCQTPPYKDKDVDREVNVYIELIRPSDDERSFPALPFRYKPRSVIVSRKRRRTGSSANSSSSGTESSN

[6] = biological target: T6, GST-Aq-NF-kB (Amphimedon queenslandica, UniProt A9Y5G7 2-389)
T6 sequence: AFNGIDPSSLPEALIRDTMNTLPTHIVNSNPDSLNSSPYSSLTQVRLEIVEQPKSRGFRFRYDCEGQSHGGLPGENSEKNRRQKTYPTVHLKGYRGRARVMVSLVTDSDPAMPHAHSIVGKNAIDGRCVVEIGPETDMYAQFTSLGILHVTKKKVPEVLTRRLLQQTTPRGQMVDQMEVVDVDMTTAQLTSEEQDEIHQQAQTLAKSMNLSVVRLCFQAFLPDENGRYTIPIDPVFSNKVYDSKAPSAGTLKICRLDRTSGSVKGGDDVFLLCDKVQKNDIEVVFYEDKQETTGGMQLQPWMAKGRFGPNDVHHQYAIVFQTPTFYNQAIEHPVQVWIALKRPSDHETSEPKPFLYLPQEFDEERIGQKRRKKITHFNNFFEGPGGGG

[7] = biological target: GST-Hu-p50 (Homo sapiens, UniProt P19838 7-356)
Chain of GST-Hu-p50 (P19838 7-356): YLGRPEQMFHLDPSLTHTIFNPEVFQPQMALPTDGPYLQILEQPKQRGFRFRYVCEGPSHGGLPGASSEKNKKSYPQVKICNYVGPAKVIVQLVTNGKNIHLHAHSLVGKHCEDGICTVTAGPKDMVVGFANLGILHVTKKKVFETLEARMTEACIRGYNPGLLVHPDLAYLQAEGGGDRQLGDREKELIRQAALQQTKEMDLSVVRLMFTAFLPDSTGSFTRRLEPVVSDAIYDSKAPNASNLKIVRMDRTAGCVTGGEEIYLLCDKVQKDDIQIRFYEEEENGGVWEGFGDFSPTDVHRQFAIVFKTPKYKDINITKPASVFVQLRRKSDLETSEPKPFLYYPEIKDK

Sequence | binding signal [1] | binding signal [2] | binding signal [3] | binding signal [4] | binding signal [5] | binding signal [6] | binding signal [7]
CCGATTAACATCAGGGGGGTGGATGATGTTAATCGGGTCTTGATTCGCTTGACGCTGCTG | 4.23 z-score | 3.15 z-score | 4.75 z-score | 3.78 z-score | 3.78 z-score | 4.03 z-score | 4.19 z-score
CCGATTAACATCAGGGGGTTCCATGATGTTAATCGGGTCTTGATTCGCTTGACGCTGCTG | 7.79 z-score | 5.3 z-score | 5.6 z-score | 1.97 z-score | 9.47 z-score | 6.05 z-score | 5.73 z-score
CCGATTAACATCAGGACGTCCCCTGATGTTAATCGGGTCTTGATTCGCTTGACGCTGCTG | 7.08 z-score | 6.03 z-score | 4.26 z-score | 2.18 z-score | 5.29 z-score | 7.4 z-score | 4.57 z-score
CCGATTAACATCAGGAAACCCCATGATGTTAATCGGGTCTTGATTCGCTTGACGCTGCTG | 5.38 z-score | 4.14 z-score | 2.64 z-score | 1.76 z-score | 8.23 z-score | 4.84 z-score | 4.69 z-score
CCGATTAACATCACAAAAACCCCTGATGTTAATCGGGTCTTGATTCGCTTGACGCTGCTG | 7.23 z-score | 7.23 z-score | 6.81 z-score | 2.92 z-score | 8.1 z-score | 6.48 z-score | 6.99 z-score
CCGATTAACATCAAGGTATTCCCTGATGTTAATCGGGTCTTGATTCGCTTGACGCTGCTG | 4.4 z-score | 3.82 z-score | 3.75 z-score | 3.21 z-score | 6.27 z-score | 5.39 z-score | 2.26 z-score
CCGATTAACATCAAGAATTCCCCTGATGTTAATCGGGTCTTGATTCGCTTGACGCTGCTG | 9.76 z-score | 11.7 z-score | 12.3 z-score | 7.33 z-score | 8.81 z-score | 8.32 z-score | 7.54 z-score
CCGATTAACATCAGGGAAAACCCTGATGTTAATCGGGTCTTGATTCGCTTGACGCTGCTG | 7.33 z-score | 9.72 z-score | 7.71 z-score | 3.49 z-score | 9.01 z-score | 10.2 z-score | 5.66 z-score
CCGATTAACATCAGGGGGTTTACTGATGTTAATCGGGTCTTGATTCGCTTGACGCTGCTG | 7.86 z-score | 6.45 z-score | 7.4 z-score | 2.97 z-score | 9.74 z-score | 7.06 z-score | 7.11 z-score
CCGATTAACATCACTACCCCCCCTGATGTTAATCGGGTCTTGATTCGCTTGACGCTGCTG | 3.87 z-score | 3.41 z-score | 2.74 z-score | 5.59 z-score | 3.94 z-score | 3.4 z-score | 3.52 z-score
CCGATTAACATCAGGAGCCCCCCTGATGTTAATCGGGTCTTGATTCGCTTGACGCTGCTG | 5.02 z-score | 3.27 z-score | 2.66 z-score | 2.66 z-score | 6.02 z-score | 5.04 z-score | 4.41 z-score
CCGATTAACATCAGGGGGGTGTATGATGTTAATCGGGTCTTGATTCGCTTGACGCTGCTG | 3.69 z-score | 3.97 z-score | 4.14 z-score | 4.29 z-score | 4.17 z-score | 4.24 z-score | 3.91 z-score
